Reference: PubChem BioAssay
Values without a mark were called inactive. How the calls were made is not given here.

system: Aerobactin synthetase IucA (Klebsiella pneumoniae hvKP1); test: IucA enzyme inhibition, primary screen, biochemical, Spectrum library (AID 1346200); details: malachite green pyrophosphate, A620, at 8 µM, hits give low values;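 further: 100% = wells without compound and 0% = wells lacking enzyme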

| SMILES | activity remaining [%] |
| --- | --- |
| Nc1nc2ncc(CNc3ccc(C(=O)N[C@@H](CCC(=O)O)C(=O)O)cc3)nc2c(=O)[nH]1 | 91.3 |
| CCC(=O)OC1[C@@H]2CC3=C4CC(=O)O[C@@H](c5ccoc5)[C@]4(C)CCC3C(C)(C2=O)[C@@H](CC(=O)OC)C1(C)C (some centres not stated) | 121 |
| OCC(O)CN1CCN(c2ccccc2)CC1 (configuration not stated) | 107 |
| O[N+]1=CC=CCC1=S.On1ccccc1=S.[Zn] | 92.5 |
| COc1ccc2c(c1)CCC1C2CCC2(C)C1C[C@@H](O)C2O (some centres not stated) | 114 |
| NC(N)=O | 91.3 |
| CCCCCCCCCCCCCCC(C(=O)O)C(O)(CC(=O)OC)C(=O)O (configuration not stated) | 128 |
| COc1cccc(/C=C/C(=O)O)c1C(C)C | 122 |
| CC(C)=CCc1c2c(c(O)c3c(=O)c(O)c(-c4ccccc4)oc13)C=CC(C)(C)O2 | 110 |
| O=c1cc[nH]c(=S)[nH]1 | 97.7 |
| Nc1nccs1 | 89.3 |
| CC(=O)O[C@@H]1CC2C(C)(C)[C@@H](O)CC[C@]2(C)C2CC[C@@]3(C)[C@H](c4ccoc4)OC(=O)[C@H]4O[C@]43[C@@]21C (some centres not stated) | 124 |
| CCOc1ccc(C(=O)c2ccc(OC)c(O)c2O)cc1 | 109 |
| CCCCN(CCCC)CCCOC(=O)c1ccc(N)cc1 | 90 |
| Cc1cc(C(C)(C)C)c(O)c(C(C)(C)C)c1 | 110 |
| CCOC(=O)c1c(C)cc(OC)cc1O | 110 |
| O=C(O)c1cc(=O)c2ccccc2o1 | 110 |
